Results as given in PubChem BioAssay AID2018 (Sanford-Burnham Center for Chemical Genomics, 2009).
About 600 (50%) of roughly 1,200 compounds were called active. Rule as the data show it: active = inhibition above about 42%; inactive = the rest. So high a share suggests a set chosen from earlier hits. This is one part of the list. Results with a measured potency or affinity are listed apart.

These compounds were tested against SUMO-conjugating enzyme UBC9 (Homo sapiens) (UniProt P63279) (assay: SUMOylation inhibitor hit validation, confirmation, SUMOylation inhibitor project, biochemical, AlphaScreen (AID 2018)). Conditions: AlphaScreen in vitro SUMOylation assay; at 35 µM; active compounds read high.
Sequence of SUMO-conjugating enzyme UBC9 (Homo sapiens) (P63279 whole entry, looked up): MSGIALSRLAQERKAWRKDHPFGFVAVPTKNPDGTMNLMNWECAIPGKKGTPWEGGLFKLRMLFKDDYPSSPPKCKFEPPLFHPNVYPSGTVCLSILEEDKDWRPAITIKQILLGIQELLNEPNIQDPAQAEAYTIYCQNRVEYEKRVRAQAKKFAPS

inhibition, active:
O=C(NCc1ccccc1)c1ccc2nc(-c3ccco3)c(-c3ccco3)nc2c1 65.7%
Cc1nc2ccccc2c(=O)n1/N=C/c1ccc(O)c(O)c1O 81.7%
Cc1ccc(-c2nn(-c3ccccc3)cc2/C=C2\SC(=S)N(CCCCCC(=O)O)C2=O)o1 74.8%
N#Cc1c(-c2cccc(Br)c2)cc(-c2ccco2)[nH]c1=O 54%
NC(=O)C1CCN(C2=C(NS(=O)(=O)c3ccc(Cl)cc3)C(=O)c3ccccc3C2=O)CC1 87.2%
CC1N(C)c2cccc3cccc(c23)N1C 49.8%
Oc1ccc(C=Nc2cccc3ccccc23)c(O)c1 42.8%
Clc1ccc(C2=CSC3=Nc4cccc5cccc(c45)N23)cc1 101%
S=C(Nc1ccc(Cl)cc1)Nc1cccc2cnccc12 42.2%
O=S(=O)(Nc1cc2nc3ccccc3nc2n1Cc1ccccc1)c1ccc(Cl)cc1 102%
Cc1ccc(-c2[nH]ncc2/C=N/n2c(C)nc3ccccc3c2=O)cc1 66.8%
COCCN=c1scc(-c2ccco2)n1/N=C/c1ccc(O)c(O)c1O 82.6%
[O-]/C(=C(\C(=S)Nc1cccc2ccccc12)[n+]1ccccc1)c1ccc(Cl)s1 53.6%
COc1ccc(OC)c(S(=O)(=O)NCCc2cn3ccsc3n2)c1 44.5%
Cc1cc(/C=C2\SC(=S)NC2=O)c(C)[nH]1 65.4%
CN(C)c1cc(N/N=C/c2ccccc2C(F)(F)F)nc(N(C)C)n1 72.9%
CN(C)c1cc(Nc2cccc(O)c2)c([N+](=O)[O-])c2nonc12 43.3%
O=C1C(Cl)=C(N2CCN(c3ccccc3[N+](=O)[O-])CC2)C(=O)c2ccccc21 101%
O=C(N/N=C/c1cc(Cl)cc([N+](=O)[O-])c1O)c1ccccc1NS(=O)(=O)c1cccs1 101%
COc1ccc(S(=O)(=O)Nc2ccc(O)c3ccccc23)cc1 48.3%
O=c1[nH]c(Nc2ccccc2)cc2ccccc12 102%
Cc1[nH][nH]c(=O)c1C(c1ccc(-c2ccc(Cl)c(Cl)c2)o1)c1c(C)[nH][nH]c1=O 45.9%
CC(C)=CCC1=C(OCC(=O)O)C(=O)c2ccccc2C1=O 99.7%
COc1ccc(NC(=S)Nc2ccc3nsnc3c2)cc1 101%
COc1ccc2c(c1)c(=O)oc1c(C)c(OCc3ccc(C(=O)O)cc3)ccc12 65.5%
Cc1cc2c(N)cccc2nn1 101%
O=C(NNc1cc(N2CCOCC2)nc(N2CCOCC2)n1)c1ccc(Cl)c(Cl)c1 66.9%
C=CCn1c(NC(=O)c2ccc(Br)o2)c(S(=O)(=O)c2ccccc2)c2nc3ccccc3nc21 65.4%

inhibition, inactive:
S=C(Nc1ccc2nsnc2c1)N1CCCC1 17.9%
CSCC[C@H](NC(=O)Cc1c(C)c2c(cc(C)c3c(C)c(C)oc32)oc1=O)C(=O)O 19.6%
Nc1c(C(=O)NCc2ccco2)c2nc3ccccc3nc2n1CCc1ccccc1F 2.7%
Cc1nnc(N/N=C\c2ccc(-c3ccccc3[N+](=O)[O-])o2)n1N -4.6%
CC1CCCCC1NC(=O)c1cc2c(=O)n3ccccc3nc2n1C (centres undefined) -8.7%
O=[N+]([O-])c1c(NCCCO)cc(Sc2nc3ccccc3s2)c2nonc12 37.6%
Cc1ccccc1-c1nc2cc(N)ccc2o1 21.4%
C[n+]1cccc2ccc3c(c21)OC(N)=C(C#N)C3c1ccccc1 (centres undefined) -6.6%
NS(=O)(=O)c1cnccc1Nc1ccc(Cl)cc1 -32.2%
O=C(O)CCCCCNc1ccc2nsnc2c1[N+](=O)[O-] -10.2%
CN(C)/C=N/c1nc2nccc(-c3cccnc3)n2n1 -4%
COCCn1nnnc1C(c1cc2ccc(OC)cc2[nH]c1=O)N1CCc2ccccc2C1 (centres undefined) 4.8%
COc1cc2c(C#N)c(N3CCN(c4ccccc4OC)CC3)nc(N)c2c(N)n1 19.7%
CCOC(=O)N1CCC(c2cc(=O)n(-c3ccccc3)[nH]2)CC1 16.1%
COCCCNC(=O)c1c(N)n(-c2ccccc2)c2nc3ccccc3nc12 -25.1%
Fc1ccc(-c2nc3cnccn3c2NC2CCCC2)cc1 -43.2%
COc1c(C)oc2cc(O)ccc2c1=O 3.3%
Fc1ccc(NC(=S)Nc2ccc3nccnc3c2)cc1 25%
CC(=O)Oc1c(/C=C(\C#N)C(N)=O)[nH]c2ccccc12 21.9%
Cc1ccccc1N=Cc1cccc(O)c1O 33.2%
C=CCN(CC=C)c1nc2ccccc2nc1C(C#N)C(=O)OC(C)C (centres undefined) -10.3%
COc1ccc2cc3c(N)nn(C(=O)Cc4ccc(Cl)cc4)c3nc2c1 19.7%
COc1ccc(C(=O)N2CCC(O)(c3ccc(F)cc3)CC2)cc1OC -18.3%
Cc1cccc(C(=O)O)c1NC(=O)c1ccc(F)cc1 2.9%
Cc1cccn2c(=O)c3cc(C(=O)NC4CCCCCC4)sc3nc12 33.8%
N#CC1=C(N)Oc2n[nH]c(-c3cccs3)c2C1c1ccoc1 (centres undefined) 24.4%
Cc1nnc(Sc2cc(NCCCO)c([N+](=O)[O-])c3nonc23)s1 21.7%
O=C1C=C(O)c2cccc(O)c2C1=O 39.2%
Cc1cccn2c(=O)c3cc(S(=O)(=O)c4ccccc4)c(=N)n(Cc4ccco4)c3nc12 27.5%
NC(N)=NS(=O)(=O)c1ccc(NC(=S)NC(=O)/C=C/c2ccco2)cc1 34.2%
O=C1/C(=C\c2ccco2)SC(=S)N1C1CCS(=O)(=O)C1 (centres undefined) 39.6%
CN(c1ccccc1)c1cc(=O)[nH]c(=O)[nH]1 11.4%
Cc1oc2c(c1C(=O)N1CCC(C)CC1)C(=O)c1ccccc1C2=O 29.2%
NCCc1ccc(O)c(O)c1 -6.3%
COc1ccc(S(=O)(=O)N(C)c2ccc(C(=O)NCc3ccccn3)cc2)cc1 4.9%
CCc1cc2c(=O)c(Oc3ccccc3F)c(C)oc2c(CN(C)C)c1O -4.3%
CCC(=O)N1CCc2cc(S(=O)(=O)NC(C(=O)NCc3ccc(C)cc3)C(C)C)ccc21 (centres undefined) 37.4%
Cc1[nH]n(-c2ccccc2)c(=O)c1C(c1ccc(C(=O)O)cc1)c1c(C)[nH]n(-c2ccccc2)c1=O 41.6%
CN(C)C=Nc1ccc2nc3c(cc2c1)[nH]c1ccccc13 20.5%
CC(=O)C1C(=O)C=C(c2ccco2)CC1c1ccccc1 (centres undefined) -5.3%
Cc1ccc(C)c(S(=O)(=O)c2c(N)n(/N=C/c3ccco3)c3nc4ccccc4nc23)c1 23%
COc1cccc(NC(=S)Nc2cccc3ccccc23)c1 30.7%
CCOC(=O)Cn1c2ccc(OC)cc2c2nc3ccccc3nc21 38.7%
COc1cc2c(cc1OC)C(C)=NC1(CCCCC1)C2 -0.1%
CN(C)c1cccc2c(C=C(C#N)C#N)ccc(N(C)C)c12 19.4%
C=CCN1C(=O)N(/C=C/C)c2cccc3cccc1c23 -14.9%
CN1C(=O)c2cccc3c(S(=O)(=O)NCc4ccco4)ccc1c23 5%
O=C(c1cccn2c(=O)c3cc4ccccc4cc3nc12)N1CCN(c2ccccc2)CC1 27.6%
S=c1[nH]nc(-c2cccnc2)n1/N=C/C=C/c1ccco1 15.4%
Cn1c(C(=O)NCC2CCCO2)cc2c(=O)n3ccccc3nc21 (centres undefined) -2.8%
COc1ccc(CNC(=O)c2c(N)n(CCCN3CCOCC3)c3nc4ccccc4nc23)cc1 3.3%
Cc1cccn2c(=O)c3cc(C#N)c(=NC(=O)c4ccco4)n(Cc4ccco4)c3nc12 25.4%
CN1C(=O)N(C)c2ccc(C=O)c3cccc1c23 22.2%
Cn1c(C(=O)N2CCN(C(=O)c3ccco3)CC2)cc2c(=O)n3ccccc3nc21 -14.7%
Cc1cc(C)cc(NC(=S)Nc2cccc3ccccc23)c1 4%
CC1CCN(CCCn2c(=S)[nH]c3ccc(N4CCOCC4)cc3c2=O)CC1 -13.8%
O=C(CNc1cccc2ccccc12)N/N=C/c1ccc(OC(=O)/C=C/c2ccco2)cc1 3.4%
Cc1ccc(-n2nc3ccc(N)cc3n2)c(C)c1 39.7%
Nc1c(C(=O)Nc2ccc(F)cc2)sc2nc(-c3ccco3)ccc12 35.1%
N#CC1=C(N)N2C(=C(C#N)C1c1ccc(Br)cc1)Nc1ccccc12 (centres undefined) 20.4%
Cc1nn2cc(-c3ccccc3)nc2[nH]c1=O 9.6%
CC1=CC2(O)OCCN(CCO)C2=CC1=O (centres undefined) 8.3%
Cc1ccc(-c2cc(-c3ccccc3O)nc(N/N=C/c3cccnc3)n2)cc1 23%
Cc1ccc(C(=O)NC(C)c2nc3ccccc3n2CC(=O)Nc2c(C)cc(C)cc2C)cc1 (centres undefined) 5.3%
CNc1nnc(-c2cc3ccccc3oc2=O)s1 28.9%
Cc1ccc(-c2nc3cc(N)ccc3o2)cc1 11.5%
CC(C)(C)c1cnnn1-c1cccc([N+](=O)[O-])c1 5.8%
S=c1[nH]nc(-c2ccncc2)n1/N=C/c1ccccc1Cl 20.2%
C/C(=C\C(=S)Nc1ccccc1)Nc1cccc2ccccc12 29.8%
[O-]/C(=C(\C(=S)Nc1cccc2ccccc12)[n+]1cccc(CO)c1)c1ccc(Cl)s1 31.7%
O=C(NC(=S)Nc1cccc2c(O)cccc12)c1ccccc1[N+](=O)[O-] 16.6%
